This passage reports Potency results from ChEMBL document CHEMBL1201862, “PubChem BioAssay data set” (2004).

Screen size: about 400,000 compounds; about 2,100 (0.53%) were called active. Not shown: some 14% with an inconclusive outcome. The rule behind the calls is not given here. For the sample, actives were picked, then their nearest neighbours and some compounds at random.

Ataxin-2 (Homo sapiens), sequence (Q99700 whole entry): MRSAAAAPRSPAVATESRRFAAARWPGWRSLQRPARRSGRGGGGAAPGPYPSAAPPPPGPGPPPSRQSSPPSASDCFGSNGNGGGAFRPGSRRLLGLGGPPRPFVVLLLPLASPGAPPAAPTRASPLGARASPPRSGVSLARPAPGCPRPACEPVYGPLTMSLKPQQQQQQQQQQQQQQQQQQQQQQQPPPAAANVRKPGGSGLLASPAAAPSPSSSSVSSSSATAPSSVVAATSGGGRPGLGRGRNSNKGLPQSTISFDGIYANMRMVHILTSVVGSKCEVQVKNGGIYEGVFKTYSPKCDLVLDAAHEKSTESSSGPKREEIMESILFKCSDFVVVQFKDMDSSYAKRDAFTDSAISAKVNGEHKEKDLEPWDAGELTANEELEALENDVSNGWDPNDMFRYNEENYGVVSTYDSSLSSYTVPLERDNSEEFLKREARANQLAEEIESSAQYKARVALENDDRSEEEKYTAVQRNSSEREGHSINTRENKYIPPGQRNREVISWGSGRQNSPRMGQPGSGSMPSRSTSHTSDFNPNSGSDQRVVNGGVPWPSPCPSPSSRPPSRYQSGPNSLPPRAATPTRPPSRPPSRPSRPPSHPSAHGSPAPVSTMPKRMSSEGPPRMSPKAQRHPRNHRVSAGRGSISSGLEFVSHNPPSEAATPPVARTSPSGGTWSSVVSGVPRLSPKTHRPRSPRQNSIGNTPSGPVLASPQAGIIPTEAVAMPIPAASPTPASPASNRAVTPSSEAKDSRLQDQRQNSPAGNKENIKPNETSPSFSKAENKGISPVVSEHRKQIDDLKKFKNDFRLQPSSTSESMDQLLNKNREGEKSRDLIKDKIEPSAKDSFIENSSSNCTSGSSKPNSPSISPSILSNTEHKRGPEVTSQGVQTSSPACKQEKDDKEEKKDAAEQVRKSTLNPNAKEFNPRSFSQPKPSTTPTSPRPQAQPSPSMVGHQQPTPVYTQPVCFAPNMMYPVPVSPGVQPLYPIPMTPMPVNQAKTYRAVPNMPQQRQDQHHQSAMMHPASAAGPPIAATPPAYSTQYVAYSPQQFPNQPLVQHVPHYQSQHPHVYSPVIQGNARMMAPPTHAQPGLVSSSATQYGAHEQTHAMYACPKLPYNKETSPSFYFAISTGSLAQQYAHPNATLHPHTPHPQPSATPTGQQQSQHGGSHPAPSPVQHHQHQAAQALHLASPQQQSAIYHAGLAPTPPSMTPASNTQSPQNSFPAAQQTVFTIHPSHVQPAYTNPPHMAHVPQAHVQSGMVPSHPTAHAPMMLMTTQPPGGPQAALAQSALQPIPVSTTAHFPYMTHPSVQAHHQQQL

This experiment concerns the target Ataxin-2 (Homo sapiens) (UniProt Q99700). Put plainly: qHTS for Inhibitors of ATXN expression. The format is functional. On the technique in general: Quantitative high-throughput screening tests each substance at several concentrations.
As for `Cc1cc(=O)oc2c(CN3CCN(CCO)CC3)c(O)ccc12`, the Potency result is “inactive”. Take `O=C(NC1=NCCS1)c1ccc(Cl)c(S(=O)(=O)N2CCOCC2)c1`: the Potency entry was “inactive”. As for `O=C(Nc1ccc(F)cc1)c1sc2cc(C(F)(F)F)cnc2c1-c1cccs1`, the entry is “inactive”; as for `COCCCNC(=S)N/N=C/c1ccc(O)cc1O`, “inactive”; as for `Cc1ccc(C)c(N2CCN(C(=O)c3ccc(Cn4c(=S)[nH]c5ccc(N6CCOCC6)cc5c4=O)cc3)CC2)c1`, “inactive”.

With `Cc1cccc(C)c1NC(=O)Cn1nnc(-c2ccc(N3CCOCC3)cc2)n1`, the Potency was 39.8 µM (active). Under `CCN(CC(=O)NCc1cccs1)C(=O)c1ccccc1F` stands “inactive”; under `CN1C(=O)c2ccccc2N(C)C1c1ccccc1Cl` (centres undefined), “inactive”; under `CSCCC(NC(=O)/C(=C/c1ccc2c(c1)OCO2)NC(=O)c1cccc([N+](=O)[O-])c1)C(=O)O` (centres undefined), “inactive”. On to `CCOc1ccccc1-c1c2cc(O)c(=O)cc-2oc2cc(O)c(O)cc12`, for which the Potency is 11.2 µM (active). On to `O=C(NCCc1ccccc1)C(=O)NCC1OCCN1S(=O)(=O)c1ccc(Br)cc1` (centres undefined), for which the Potency result is “inactive”.

`COc1ccc(-n2c(=O)/c(=C\c3cccs3)s/c2=C(/C#N)C(=O)N2CCN(C)CC2)cc1`: the Potency result is “inactive”. As to `CCCc1cc(O)nc(SCC(=O)Nc2ccc(C)c(S(=O)(=O)N3CCCCC3)c2)n1`, the Potency entry is “inactive”.

For the compound `O=C1NC2c3c(I)sc(I)c3C(=O)C2O1` (centres undefined), the Potency was 39.8 µM (active). Under `O=C(C1=C(c2ccccc2)C(=O)c2ccccc2C1=O)c1ccccc1` stands 7.08 µM (active); under `COc1ccc(-c2ccc3c(N)c(C(=O)Nc4cc(F)ccc4C)sc3n2)cc1`, “inactive”; under `CCc1ccccc1-n1c(C)nc2cc(C(=O)NCCc3ccc(Cl)cc3)ccc21`, 44.7 µM (active). As for `Cc1cccn2c(=O)c3cc(C(=O)NC4CCCC4)c(=N)n(C4CCCC4)c3nc12`, the entry is “inactive”; as for `COc1cc2c(cc1OC)C(SC)=NC1(CCCC1)C2`, 35.5 µM (active).

For `Cc1cc(C)c2sc(N(CCCN(C)C)C(=O)c3ccc(S(=O)(=O)N(C)C4CCCCC4)cc3)nc2c1`, the Potency is 35.5 µM (active).

Take `COc1cc(N2N=C(c3ccccc3)CC2c2ccccc2)c(C=O)cc1C=O` (centres undefined): the Potency entry was “inactive”. With `CC(O)CNCCCCOc1ccc(OCc2ccccc2)cc1` (centres undefined), the Potency entry was “inactive”. Under `CC(C)N1CCN(Cc2ccc(C#CCCO)cc2)CC1CCO` (centres undefined) stands “inactive”; under `O=C(O)c1ccccc1-c1ccc(/C=C/c2cc(C(F)(F)F)nc(O)n2)o1`, “inactive”; under `COc1ccc(Cl)cc1NC(=O)CN(c1cc(C)cc(C)c1)S(=O)(=O)c1c(C)n[nH]c1C`, 35.5 µM (active). With `COc1ccncc1-c1ccc(C2=CC(=O)CC(C)(C)C2=O)cc1`, the Potency is 35.5 µM (active). Under `Cc1c(Cl)cccc1N/C(SCC(=O)N1CCCCCC1)=C(/C#N)c1nc2ccccc2s1` stands 25.1 µM (active); under `Cc1cc(C(C)(C)C)n2nc(C)c(-c3ccccc3)c2n1`, “inactive”; under `CN(CC(=O)Nc1ccccc1Sc1ccccc1)C1CCCCC1`, “inactive”. Under `CC(=O)Nc1ccc(S(=O)(=O)[N-]c2nc3ccccc3nc2-[n+]2ccc(NC(=O)c3ccccc3)cc2)cc1` stands “inactive”. For `CN(C)c1ccc(NC2=C(Cl)C(=O)c3ccccc3C2=O)cc1`, the Potency is 25.1 µM (active). Consider `O=C(C[C@H]1C[C@H](C(=O)N2CCOCC2)[C@@]2(CCC3CCCC3)c3[nH]c4cc(-c5ccco5)ccc4c3CCN2C1=O)NCCc1ccccn1`, for which the Potency is 35.5 µM (active). As for `Nc1c(S(=O)(=O)c2cccs2)c2nc3ccccc3nc2n1/N=C/c1cccc(O)c1`, the figure is 39.8 µM (active); as for `CCCC(=O)Nc1nc2c(s1)COc1ccccc1-2`, “inactive”; as for `COc1cc(C(=O)NNC(=O)c2ccccc2OCc2c(C)noc2C)cc(OC)c1OC`, “inactive”.

For the compound `Nc1ccc2c3c(cccc13)C(=O)N(c1ccccc1)C2=O`, the Potency entry is “inactive”. As for `OC(c1cc(C(F)(F)F)nc2c(C(F)(F)F)cccc12)C1CCCCN1` (centres undefined), the Potency was 20 µM (active). Take `COc1cc(OC)nc(C(NC(=O)C2CCN(Cc3c[nH]c4ccccc34)CC2)c2ccc(Cl)cc2)n1` (centres undefined): the Potency was 35.5 µM (active). As for `CC(Sc1nc[nH]n1)C(=O)Nc1cc(C(F)(F)F)ccc1Cl` (centres undefined), the entry is “inactive”; as for `O=c1c(O)c(-c2cccs2)oc2ccc(Cl)cc12`, “inactive”. As for `O=C(N/N=C/C(Br)=C/c1ccccc1)c1ccncc1`, the figure is 31.6 µM (active); as for `COc1ccc(-c2nc(NC(=O)c3ccc(OCC(=O)Nc4ccc(F)cc4)c(OC)c3)sc2C)cc1`, 11.2 µM (active); as for `Cc1nc2nc(-c3ccc(Cl)cc3)cn2nc1C`, “inactive”. On to `O=C(N/N=C/c1ccc(-c2ccc([N+](=O)[O-])cc2)o1)c1cccnc1`, for which the Potency result is “inactive”.

In the case of `CCOC(=O)C1CCCN(C(=O)c2ccc(Cn3c(=S)[nH]c4cc(C(=O)OC)ccc4c3=O)cc2)C1` (centres undefined), the Potency entry is “inactive”. As for `CC1CCN(c2nnc(-c3ccccc3)c3ccccc23)CC1`, the entry is “inactive”; as for `COc1ccccc1C(=O)CSc1ccccn1`, “inactive”. On to `Cc1cccc(CN2CCN(C(=O)CCl)CC2)c1`, for which the Potency is 35.5 µM (active). As for `Cc1c(CC(=O)NCC(=O)N[C@H](Cc2ccccc2)C(=O)O)c(=O)oc2cc(O)ccc12`, the entry is “inactive”. As for `CCCCCc1cc(=O)oc2c(C(CCN3CCCC(C)C3)c3ccc4c(c3)OCO4)c(OC)cc(OC)c12` (centres undefined), the figure is 35.5 µM (active); as for `CCOc1ccc2nc(NCCCNS(=O)(=O)c3ccccc3)c(C#N)cc2c1`, “inactive”; as for `O=c1oc2cc(O)ccc2cc1-c1ccc(F)cc1`, “inactive”. Regarding `O=C(CCl)N1CCCC1c1ccc2c(c1)OCCO2` (centres undefined), the Potency was 35.5 µM (active).

As to `CC(=O)Nc1ccc(C2=NN(c3ccccc3)C(c3cccs3)C2)cc1` (centres undefined), the Potency result was “inactive”.

For the compound `CC(C)c1ccccc1OCCCN1CCCC1`, the Potency entry is “inactive”.

For the compound `O=C(CCCCCn1c(=S)[nH]c2ccc(N3CCOCC3)cc2c1=O)NCc1ccccc1`, the Potency result is “inactive”. For `CCN1CCN(c2cc(C)c3cc(NC(=O)CCC(=O)Nc4ccc(OC)cc4OC)ccc3n2)CC1`, the Potency entry is “inactive”. Take `O=S(=O)(Nc1nccs1)c1ccc(F)cc1`: the Potency result is “inactive”.

In the case of `O=c1c2cc([N+](=O)[O-])cc([N+](=O)[O-])c2[nH]n1-c1ccccc1`, the Potency was 22.4 µM (active).

For the compound `Cc1cc(C)n(-c2ccc(C(=O)NCC(=O)Nc3cc(Cl)ccc3Cl)cc2)n1`, the Potency result is “inactive”. Regarding `COc1ccc(CCNC(=S)NC(=O)c2cc(OC)c(OC)c(OC)c2)cc1OC`, the Potency result was “inactive”. Under `CC(=O)Nc1sc(/C(C#N)=C/c2ccc(Cl)c(Cl)c2)nc1-c1ccc(C)cc1` stands “inactive”; under `CCC(=O)Nc1ccc(NC(=O)CSc2nnnn2Cc2ccccc2)cc1C`, “inactive”. For the compound `COc1ccc(OCC(O)CNCCOc2ccccc2OC)c(C(C)(C)C)c1` (centres undefined), the Potency was 20 µM (active). Under `CCCCCCCCOC(=O)c1cc([N+](=O)[O-])c(Sc2[nH]cnc3ncnc2-3)c([N+](=O)[O-])c1` stands 22.4 µM (active); under `CCOc1ccccc1NC(=O)COC(=O)C(Cc1ccccc1)NC(=O)c1ccco1` (centres undefined), “inactive”; under `CC1=C(C)C(C)=C(C#N)C(=C(C#N)C#N)N1`, “inactive”. As to `CCOC(=O)c1cc2c(=O)n3ccccc3nc2n(CCOC)/c1=N/C(=O)c1c(-c2c(F)cccc2Cl)noc1C`, the Potency entry was “inactive”. For `CCc1ccccc1NC(=O)c1sc2nc(C)cc(C)c2c1N`, the Potency entry is “inactive”.

For `COC(=O)c1ccc(C(=O)OC)c(NC(=S)N2CCN(c3ccccc3F)CC2)c1`, the Potency result is “inactive”.

Take `Cc1ccc(-c2nc3ccc(C)cn3c2Cc2cccc(F)c2)cc1`: the Potency was 35.5 µM (active).

As to `COc1cc(/C=C/C(=O)Nc2ccc(S(=O)(=O)Nc3onc(C)c3C)cc2)cc(OC)c1OC`, the Potency result is “inactive”. Consider `O=C(CCc1ccccc1)NC(NC(=S)Nc1ccc(Cl)cc1)C(Cl)(Cl)Cl` (centres undefined), for which the Potency is 39.8 µM (active). In the case of `COc1cc(C(=O)O/N=C2/C=CC(=O)C(C)=C2C)cc(OC)c1OC`, the Potency is 39.8 µM (active).

As for `Cn1cc(CN2CCC(n3nccc3NC(=O)c3ccc4c(c3)OCO4)CC2)cn1`, the Potency result was “inactive”.

Take `Cc1cccc(/C=N/NC(=O)c2cc(Br)ccc2O)n1`: the Potency entry was “inactive”. As for `ClCc1nnc(-c2cc3c(s2)CCCC3)o1`, the figure is 39.8 µM (active); as for `O=C(O)c1cc(N/N=C/c2cccc3ccccc23)ccc1Cl`, “inactive”; as for `C[C@@H]1CCCCO[C@@H](CN(C)CC2CCCCC2)[C@@H](C)CN([C@H](C)CO)C(=O)c2cc(NS(=O)(=O)c3ccc(Cl)cc3)ccc2O1`, 31.6 µM (active).

With `N#Cc1c(O)nc2c(c1-c1cccnc1)COc1ccccc1-2`, the Potency result is “inactive”. On to `NC(Cc1ccc(F)cc1)c1csc(Nc2ccc(C(F)(F)F)cn2)n1` (centres undefined), for which the Potency is 35.5 µM (active). On to `COc1ccccc1/C=N/OC(=O)c1ccc(C)cc1`, for which the Potency entry is “inactive”. Regarding `Cc1cc(C)c(C(=O)COC(=O)C2CCN(c3ccc(C(F)(F)F)cn3)CC2)c(C)c1`, the Potency entry was “inactive”. As for `CSc1nsc(SCC(=O)NCc2ccc(C)cc2)n1`, the entry is “inactive”. Under `Cc1cccn2c(=O)c3cc(C(=O)NCc4ccccc4)c(=N)n(CCCN4CCOCC4)c3nc12` stands “inactive”. Under `C[N+](C)(C)CCC(=O)N1C/C(=C/c2ccccc2)C(=O)/C(=C\c2ccccc2)C1` stands 8.44 µM (active). As to `CN1CCN(/N=C/c2ccc(N(c3ccccc3)c3ccccc3)cc2)CC1`, the Potency is 31.6 µM (active). Consider `Cc1ccc(-c2nc3ccccn3c2Nc2ccc3c(c2)OCO3)cc1`, for which the Potency is 35.5 µM (active). Turning to `CCOc1ccc(S(=O)(=O)N(CC)CC(=O)N2CCCC2)cc1C`, the Potency result is “inactive”. Under `CC1CCc2c(sc3nc(-c4cc5ccccc5oc4=O)nc(Cl)c23)C1` (centres undefined) stands “inactive”; under `O=C(CCn1cnc2onc(-c3ccc(F)cc3)c2c1=O)Nc1cccc(C(F)(F)F)c1`, 20 µM (active); under `CC(C)C(=O)Nc1ccc(C(=O)N/N=C/c2cc(Br)cc(Br)c2O)cc1`, “inactive”. As to `CC(OC(=O)c1ccc(-n2cnnn2)cc1)C(=O)Nc1ccccc1[N+](=O)[O-]` (centres undefined), the Potency result is “inactive”. Under `O=C(c1ccccc1)c1ccsc1C(=O)c1ccccc1` stands “inactive”.
